# Measured values taken from the supplement of paper PMC10933113.
# A number with no mark means an inactive call.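 Rule for the calls: active = curve rank above 3; inactive = curve rank 0.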
# Test system: KeratinoSens (HaCaT ARE-luciferase) cells
# Assay: Nrf2/ARE luciferase activation call in qHTS KeratinoSens assay (1 = active, 0 = inactive)
row,Compound,Nrf2/ARE luciferase activation call
1,C[NH+](C)CCC(c1ccccc1)c1cccc[nH+]1.O=C([O-])/C=C\C(=O)[O-] (stereo not given),not active ARE inducer (skin sensitizer alert)
2,CCN(CC)C(=O)N1CCN(C)CC1.O=C(O)CC(O)(CC(=O)O)C(=O)O,not active ARE inducer (skin sensitizer alert)
3,CCCCn1cc[n+](C)c1.O=S(=O)([O-])C(F)(F)F,not active ARE inducer (skin sensitizer alert)
4,Cc1ccsc1/C=C/C1=NCCCN1C.O=C(O)[C@@H](O)[C@@H](O)C(=O)O,not active ARE inducer (skin sensitizer alert)
5,O=C(O)c1ccc2ccccc2c1O.OCc1cc(C(O)CNCCCCCCOCCCCc2ccccc2)ccc1O (stereo not given),not active ARE inducer (skin sensitizer alert)
6,C[C@@H](CN(C)C)CN1c2ccccc2Sc2ccccc21.C[C@@H](CN(C)C)CN1c2ccccc2Sc2ccccc21.O=C(O)[C@@H](O)[C@@H](O)C(=O)O,not active ARE inducer (skin sensitizer alert)
7,CCCCn1cc[n+](C)c1C.O=S(=O)([O-])C(F)(F)F,not active ARE inducer (skin sensitizer alert)
8,O=C(O)/C=C/C(=O)O.c1ccc(C(O[C@H]2CCCN(CCc3ccc4c(c3)OCO4)C2)c2ccccc2)cc1,not active ARE inducer (skin sensitizer alert)
9,CCN(CCCc1ccccc1)CCCc1ccccc1.O=C(O)CC(O)(CC(=O)O)C(=O)O,not active ARE inducer (skin sensitizer alert)
10,CC(C)C[P+](C)(CC(C)C)CC(C)C.Cc1ccc(S(=O)(=O)[O-])cc1,not active ARE inducer (skin sensitizer alert)
11,CC(C)OC(=O)OCOP(=O)(CO[C@H](C)Cn1cnc2c(N)ncnc21)OCOC(=O)OC(C)C.O=C(O)C=CC(=O)O,not active ARE inducer (skin sensitizer alert)
12,COc1ccc(CN(CCN(C)C)c2ccccn2)cc1.O=C(O)/C=C\C(=O)O,not active ARE inducer (skin sensitizer alert)
13,CC(CN(C)C)CN1c2ccccc2CCc2ccccc21.O=C(O)/C=C\C(=O)O (stereo not given),not active ARE inducer (skin sensitizer alert)
14,CN(C)CCOC(c1ccc(Cl)cc1)c1ccccn1.O=C(O)/C=C\C(=O)O (stereo not given),not active ARE inducer (skin sensitizer alert)
15,CCCc1nc(C)c2c(=O)nc(-c3cc(S(=O)(=O)N4CCN(CC)CC4)ccc3OCC)[nH]n12.O=C(O)CC(O)(CC(=O)O)C(=O)O,not active ARE inducer (skin sensitizer alert)
16,CCn1cc[n+](C)c1C.O=S(=O)([O-])C(F)(F)F,not active ARE inducer (skin sensitizer alert)
17,COc1cc(N)c(Cl)cc1C(=O)NC1CCN(Cc2ccccc2)CC1.O=C(O)/C=C\C(=O)O,not active ARE inducer (skin sensitizer alert)
18,CCCC[n+]1ccccc1.O=S(=O)([O-])C(F)(F)F,not active ARE inducer (skin sensitizer alert)

row,Compound,Nrf2/ARE luciferase activation call
1,CCC(C(=O)OCCOCCN(CC)CC)c1ccccc1.O=C(O)CC(O)(CC(=O)O)C(=O)O (stereo not given),not active ARE inducer (skin sensitizer alert)
2,CC(C)(C)NC[C@H](O)COc1nsnc1N1CCOCC1.O=C(O)/C=C\C(=O)O,not active ARE inducer (skin sensitizer alert)
3,CC[n+]1ccccc1.O=S(=O)([O-])C(F)(F)F,not active ARE inducer (skin sensitizer alert)
4,CC[N+]1(C)CCCC1.O=S(=O)([O-])C(F)(F)F,not active ARE inducer (skin sensitizer alert)
5,CCCCCCCCn1cc[n+](C)c1.O=S(=O)([O-])C(F)(F)F,not active ARE inducer (skin sensitizer alert)
6,CN1CCN(CCCN2c3ccccc3Sc3ccc(Cl)cc32)CC1.O=C(O)/C=C\C(=O)O.O=C(O)/C=C\C(=O)O,not active ARE inducer (skin sensitizer alert)
7,CN1C(C)(C)CCCC1(C)C.O=C(O)[C@@H](O)[C@H](O)C(=O)O,not active ARE inducer (skin sensitizer alert)
8,CCn1cc[n+](C)c1.Cc1ccc(S(=O)(=O)[O-])cc1,not active ARE inducer (skin sensitizer alert)
9,CC1(C)S[C@@H]2[C@H](NC(=O)Cc3ccccc3)C(=O)N2[C@H]1C(=O)O.CC1(C)S[C@@H]2[C@H](NC(=O)Cc3ccccc3)C(=O)N2[C@H]1C(=O)O.c1ccc(CNCCNCc2ccccc2)cc1,not active ARE inducer (skin sensitizer alert)
10,CCC1=C[C@@H]2C[N@](C1)Cc1c([nH]c3ccccc13)[C@@](C(=O)OC)(c1cc3c(cc1OC)N(C)[C@H]1[C@@](O)(C(=O)OC)[C@H](OC(C)=O)[C@]4(CC)C=CCN5CC[C@]31[C@@H]54)C2.O=C(O)C(O)C(O)C(=O)O.O=C(O)C(O)C(O)C(=O)O,active ARE inducer (skin sensitizer alert)
11,CCN(CC)CCc1nc(-c2ccccc2)no1.O=C(O)CC(O)(CC(=O)O)C(=O)O,not active ARE inducer (skin sensitizer alert)
12,CCOc1cc(N)c(Cl)cc1C(=O)NCC1CN(Cc2ccc(F)cc2)CCO1.O=C(O)CC(O)(CC(=O)O)C(=O)O (stereo not given),not active ARE inducer (skin sensitizer alert)
13,Cc1ccccc1C(OCCN(C)C)c1ccccc1.O=C(O)CC(O)(CC(=O)O)C(=O)O (stereo not given),not active ARE inducer (skin sensitizer alert)
14,O=C(O)/C=C\C(=O)O.O=C(O)/C=C\C(=O)O.c1cc(CN2CCCCC2)cc(OCCCNc2nc3ccccc3s2)c1,not active ARE inducer (skin sensitizer alert)
15,CCCC[n+]1cccc(C)c1.O=S(=O)([O-])C(F)(F)F,not active ARE inducer (skin sensitizer alert)
16,CN(CCOc1ccc(CC2SC(=O)NC2=O)cc1)c1ccccn1.O=C(O)/C=C\C(=O)O (stereo not given),not active ARE inducer (skin sensitizer alert)
17,CCCC[n+]1ccc(C)cc1.O=S(=O)([O-])C(F)(F)F,not active ARE inducer (skin sensitizer alert)
